# According to PubChem BioAssay (EPA / NIEHS):
# Inconclusive results are not listed. Calls of active or inactive are those of the source. How the source made its calls, unless noted: active means hit-call score of the fitted dose curve at least 0.9, where 1 is the maximum; inactive means score below 0.9.
# Key:
# [1] = molecular target: Glucocorticoid receptor (Homo sapiens) (UniProt P04150); test: ATG_GR_TRANS: Attagene TRANS-FACTORIAL HepG2 Assay for human Glucocorticoid Receptor (GR) (AID 2282978; active means hit-call score of the fitted dose curve at least 0.9, where 1 is the maximum;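 further: activators score as hits since higher reporter transcript over DMSO is fitted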); conditions: HepG2 Attagene TRANS GR reporter, mRNA transcription
# Method in brief: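 Transiently transfected HepG2 cells express chimeric NR-GAL4 proteins acting on GAL4-UAS reporter units. Compounds are applied for 24 h. mRNA induction over DMSO is measured by capillary electrophoresis.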
# [2] = ATG_M_06_TRANS: Attagene TRANS-FACTORIAL HepG2 Assay for M06 Transcription Factor (Internal Marker) (AID 2282983; active means hit-call score of the fitted dose curve at least 0.9, where 1 is the maximum); conditions: HepG2 Attagene TRANS M06 internal marker reporter
# Method in brief: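 Measured by capillary electrophoresis of fluorescently labelled RT-PCR products, this endpoint reflects reporter mRNA in HepG2 cells harbouring exogenous NR-GAL4 reporter constructs after 24 h exposure, with DMSO as baseline.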
# [3] = ATG_M_32_TRANS: Attagene TRANS-FACTORIAL HepG2 Assay for M32 Transcription Factor (Internal Marker) (AID 2282984; active means hit-call score of the fitted dose curve at least 0.9, where 1 is the maximum;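 further: transcript level of a background control reporter unit measured by RT-PCR and capillary electrophoresis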); conditions: HepG2 Attagene TRANS M32 internal marker reporter
# Method in brief: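 Human hepatoma HepG2, transient MRTU transfection, 24 h treatment. RNA → RT-PCR → fluorescent primer extension → HpaI digest (2 h, 37 C) → CE. Positive-direction fit vs DMSO.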
# [4] = molecular target: Nuclear receptor subfamily 4 group A member 2 (Homo sapiens) (UniProt P43354); test: ATG_NURR1_TRANS: Attagene TRANS-FACTORIAL HepG2 Assay for human Nuclear Receptor Related Protein 1 (NURR1) (AID 2282985; active means hit-call score of the fitted dose curve at least 0.9, where 1 is the maximum); conditions: HepG2 Attagene TRANS reporter, mRNA readout
# Method in brief: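 After 24 h chemical dosing, total RNA from transiently transfected HepG2 cells was reverse-transcribed and reporter cDNA PCR-amplified, FAM-labelled and analysed by capillary electrophoresis. Activity fitted in positive direction, DMSO as negative control.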
# [5] = molecular target: Transcriptional activator Myb (Homo sapiens) (UniProt P10242); test: ATG_Myb_CIS: Attagene CIS-FACTORIAL HepG2 Assay for human Myeloblastosis (Myb) Proto-Oncogene Transcription Factor (AID 2282986); conditions: HepG2 Attagene CIS-FACTORIAL Myb reporter transcription; actives raise or lower the signal
# Method in brief: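 Using HepG2 liver cells bearing transiently transfected cis-promoter reporter constructs, the assay measures induction or loss of reporter mRNA after 24 hours of dosing. Detection used fluorescently labeled RT-PCR products separated by capillary electrophoresis.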
# [6] = molecular target: Nuclear respiratory factor 1 (Homo sapiens) (UniProt Q16656); test: ATG_NRF1_CIS: Attagene CIS-FACTORIAL HepG2 Assay for human Nuclear Respiratory Factor 1 (NRF1) Orphan Gene (AID 2282987); conditions: HepG2 NRF1 cis-element reporter, Attagene multiplex; actives raise or lower the signal
# Method in brief: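 Reporter mRNA induction or loss in HepG2 cells after 24 h dosing; cis-regulated reporter constructs report endogenous transcription-factor activity. Quantified by RT-PCR/capillary electrophoresis fluorescence, DMSO-referenced.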
# [7] = ATG_NFI_CIS: Attagene CIS-FACTORIAL HepG2 Assay for human Nuclear Factor I (NFI) (AID 2282989); conditions: HepG2 cis-regulatory reporter, NFI response element transcription; actives raise or lower the signal
# Method in brief: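 Reporter transcripts were measured by RT-PCR with fluorescent primer extension and capillary electrophoresis 24 h post-treatment. HepG2 cells carried transiently transfected cis-regulated reporter constructs reporting endogenous factor activity; gain or loss fitted against DMSO baseline.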
# [8] = ATG_NF_kB_CIS: Attagene CIS-FACTORIAL HepG2 Assay for human Nuclear Factor Kappa B (NF-kB) (AID 2282991); conditions: HepG2 Attagene cis-factorial NF-kB reporter mRNA; actives raise or lower the signal
# Method in brief: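 DMSO served as negative control and baseline for bidirectional curve fitting. Transiently transfected HepG2 cells were dosed for 24 h, then reporter transcripts were measured by RT-PCR with capillary electrophoresis detection.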
# [9] = ATG_NRF2_ARE_CIS: Attagene CIS-FACTORIAL HepG2 Assay for human Nuclear Factor Erythroid 2 Related Factor 2 (NFR2) response to Antioxidant Response Elements (ARE) (AID 2282992); conditions: HepG2 Attagene ARE/NRF2 reporter, transcription factor activity; actives raise or lower the signal;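 on AC50: reporter mRNA level measured by RT-PCR and capillary electrophoresis fluorescence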
# Method in brief: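 Cis-factorial assay: transfected HepG2 reporter library, 24 h dosing, mRNA readout via RT-PCR/CE; DMSO-referenced bidirectional analysis.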
# [10] = ATG_Oct_MLP_CIS: Attagene CIS-FACTORIAL HepG2 Assay for human Octamer-Binding Transcription Factor (Oct) (AID 2282993); conditions: HepG2 Attagene cis-factorial Oct reporter, mRNA; actives raise or lower the signal
# Method in brief: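 Readout is reporter transcript level from RT-PCR with fluorescent primer extension and capillary electrophoresis, fitted in both directions against DMSO. Transfected HepG2 reporter units report endogenous factor activity after 24 h dosing.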
# [11] = molecular target: Cellular tumor antigen p53 (Homo sapiens) (UniProt P04637); test: ATG_p53_CIS: Attagene CIS-FACTORIAL HepG2 Assay for human p53 Transcription Factor (AID 2282994); conditions: HepG2 p53 cis-element reporter, Attagene mRNA; actives raise or lower the signal
# Method in brief: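 Using HepG2 hepatoma cells carrying cis-acting multiplexed reporters, mRNA induction is detected after a 24 h exposure. Gain- and loss-of-signal responses are fitted relative to DMSO-treated cells.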
# [12] = molecular target: Hepatocyte nuclear factor 4-alpha (Homo sapiens) (UniProt P41235); test: ATG_HNF4a_TRANS: Attagene TRANS-FACTORIAL HepG2 Assay for human Hepatocyte Nuclear Factor 4 alpha (HNF4a) (AID 2282982; active means hit-call score of the fitted dose curve at least 0.9, where 1 is the maximum); conditions: HepG2 HNF4a transactivation reporter, mRNA readout
# Method in brief: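 Cells used were human HepG2, transiently carrying GAL4-UAS reporter units read out against exogenous NR-GAL4 chimeras. Reporter transcript levels after 24 h dosing were quantified by fluorescent RT-PCR and capillary electrophoresis.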
# [13] = molecular target: Myc proto-oncogene protein (Homo sapiens) (UniProt P01106); test: ATG_Myc_CIS: Attagene CIS-FACTORIAL HepG2 Assay for human Myelocytomatosis (Myc) Proto-Oncogene Transcription Factor (AID 2282990); conditions: HepG2, Attagene cis-reporter transcription factor activity; actives raise or lower the signal
# Method in brief: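 DMSO-normalised, bidirectionally fitted reporter mRNA signal. HepG2 cells transfected with cis reporter constructs, treated 24 h; transcripts detected by RT-PCR, 6-FAM primer extension and CE.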
# [14] = molecular target: Oxysterols receptor LXR-beta (Homo sapiens) (UniProt P55055); test: ATG_LXRb_TRANS: Attagene TRANS-FACTORIAL HepG2 Assay for human Liver X Receptor beta (LXRb) (AID 2282981; active means hit-call score of the fitted dose curve at least 0.9, where 1 is the maximum); conditions: HepG2 Attagene TRANS GAL4-LXRb reporter, mRNA
# Method in brief: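 In this TRANS format, exogenous chimeric NR-Gal4 protein activity, not endogenous factors, drives reporter expression in transfected human HepG2 cells. Exposure lasted 24 h; reporter mRNA was read by fluorescent capillary electrophoresis.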
# [15] = molecular target: Bile acid receptor (Homo sapiens) (UniProt Q96RI1); test: ATG_FXR_TRANS: Attagene TRANS-FACTORIAL HepG2 Assay for Farnesoid X Receptor (FXR) (AID 2282979; active means hit-call score of the fitted dose curve at least 0.9, where 1 is the maximum;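 further: hits raise reporter mRNA above DMSO so AC50 marks FXR activation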); conditions: HepG2 Attagene TRANS FXR-GAL4 reporter transcription
# Method in brief: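 Chimeric FXR-GAL4 activity in transiently transfected human HepG2 liver cells is scored as induction of reporter mRNA after 24 h of dosing. Detection uses RT-PCR with fluorescent labelling and capillary electrophoresis, with DMSO serving as baseline.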
# [16] = molecular target: Oxysterols receptor LXR-alpha (Homo sapiens) (UniProt Q13133); test: ATG_LXRa_TRANS: Attagene TRANS-FACTORIAL HepG2 Assay for human Liver X Receptor alpha (LXRa) (AID 2282980; active means hit-call score of the fitted dose curve at least 0.9, where 1 is the maximum); conditions: HepG2 Attagene TRANS reporter, LXRa transactivation
# Method in brief: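 Transient HepG2 transfectants, 24 h dosing, RT-PCR/CE mRNA reporter quantitation; gain-of-signal vs DMSO.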
# [17] = BSK_3C_TissueFactor: BioMAP Diversity Plus: 3C Assay for Tissue Factor Biomarker Activity (AID 2282997); conditions: BioMAP 3C HUVEC, tissue factor biomarker readout; actives raise or lower the signal
# Method in brief: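 Values derive from bidirectional curve fitting against DMSO of Tissue Factor ELISA signals, taken 24 h after dosing primary human umbilical vein endothelial cells.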
# [18] = BSK_3C_uPAR: BioMAP Diversity Plus: 3C Assay for Urokinase-type plasminogen activator receptor (uPAR) Biomarker Activity (AID 2282998); conditions: BioMAP 3C HUVEC, uPAR biomarker ELISA; actives raise or lower the signal
# Method in brief: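 Cell-surface uPAR on HUVEC (3C system) read by ELISA at 24 h post-treatment, with DMSO as baseline and fitting in both directions. Parallel cultures stained with SRB to flag overt cytotoxicity.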
# [19] = BSK_3C_VCAM1: BioMAP Diversity Plus: 3C Assay for Vascular cell adhesion molecule 1 (VCAM1) Biomarker Activity (AID 2282999); conditions: BioMAP 3C HUVEC, VCAM1 ELISA, cytokine-stimulated; actives raise or lower the signal
# Method in brief: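 Human umbilical vein endothelial cells were dosed with compound for 24 h, after which cell-surface VCAM-1 was quantified by ELISA. Bidirectional curve fitting used DMSO as negative control and activity baseline.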
# [20] = BSK_4H_Eotaxin3: BioMAP Diversity Plus: 4H Assay for Eotaxin 3 Biomarker Activity (AID 2283000); conditions: primary human endothelial cells (HUVEC); actives raise or lower the signal
# Method in brief: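 Endothelial primary cells (human umbilical vein) exposed to compound for 24 h. ELISA detection of Eotaxin-3.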
# Sequence of Oxysterols receptor LXR-alpha (Homo sapiens) (Q13133 whole entry, looked up): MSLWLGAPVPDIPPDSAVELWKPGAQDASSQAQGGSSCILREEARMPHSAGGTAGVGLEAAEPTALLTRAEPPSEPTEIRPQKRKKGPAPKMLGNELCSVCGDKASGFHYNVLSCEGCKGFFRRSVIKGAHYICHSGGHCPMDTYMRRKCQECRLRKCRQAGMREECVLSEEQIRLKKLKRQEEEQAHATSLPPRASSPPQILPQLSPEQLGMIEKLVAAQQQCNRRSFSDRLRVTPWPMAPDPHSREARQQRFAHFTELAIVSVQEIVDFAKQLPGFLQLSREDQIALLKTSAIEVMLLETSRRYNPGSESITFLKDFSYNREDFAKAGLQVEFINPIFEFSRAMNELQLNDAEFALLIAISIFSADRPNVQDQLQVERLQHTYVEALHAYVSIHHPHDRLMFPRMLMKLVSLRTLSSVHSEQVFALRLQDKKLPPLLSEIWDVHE
# Sequence of Transcriptional activator Myb (Homo sapiens) (P10242 whole entry, looked up): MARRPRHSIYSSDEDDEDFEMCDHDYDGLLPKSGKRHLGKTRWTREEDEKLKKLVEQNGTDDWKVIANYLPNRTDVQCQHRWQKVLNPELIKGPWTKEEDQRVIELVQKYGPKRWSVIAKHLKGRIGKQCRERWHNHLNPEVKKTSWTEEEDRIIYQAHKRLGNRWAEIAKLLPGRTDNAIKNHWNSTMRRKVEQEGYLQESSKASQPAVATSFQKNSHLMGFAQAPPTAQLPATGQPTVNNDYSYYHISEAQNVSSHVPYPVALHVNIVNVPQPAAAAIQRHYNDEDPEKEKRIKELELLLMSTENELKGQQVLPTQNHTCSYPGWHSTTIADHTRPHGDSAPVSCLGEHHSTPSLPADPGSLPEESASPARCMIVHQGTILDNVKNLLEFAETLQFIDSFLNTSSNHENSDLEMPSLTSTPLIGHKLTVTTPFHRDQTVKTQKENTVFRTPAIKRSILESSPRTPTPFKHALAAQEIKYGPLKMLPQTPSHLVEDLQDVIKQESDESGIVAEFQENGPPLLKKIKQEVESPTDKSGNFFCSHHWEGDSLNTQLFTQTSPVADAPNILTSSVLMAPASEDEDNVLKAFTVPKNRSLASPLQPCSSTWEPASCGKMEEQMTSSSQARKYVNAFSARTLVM
# Sequence of Bile acid receptor (Homo sapiens) (Q96RI1 whole entry, looked up, the tested form may be a part): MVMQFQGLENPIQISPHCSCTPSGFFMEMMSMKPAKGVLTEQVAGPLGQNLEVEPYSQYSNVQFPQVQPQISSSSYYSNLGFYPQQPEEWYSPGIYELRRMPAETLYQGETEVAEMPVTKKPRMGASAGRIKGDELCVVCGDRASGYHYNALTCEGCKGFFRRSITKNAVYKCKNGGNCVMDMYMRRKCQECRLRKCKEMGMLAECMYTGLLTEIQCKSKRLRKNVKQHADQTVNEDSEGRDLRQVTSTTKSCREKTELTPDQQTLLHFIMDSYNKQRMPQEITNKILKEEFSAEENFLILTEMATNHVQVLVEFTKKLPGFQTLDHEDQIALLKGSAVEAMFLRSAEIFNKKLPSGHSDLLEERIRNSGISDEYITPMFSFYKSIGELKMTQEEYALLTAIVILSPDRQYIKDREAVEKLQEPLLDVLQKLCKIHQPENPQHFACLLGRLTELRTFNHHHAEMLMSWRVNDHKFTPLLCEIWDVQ
# Sequence of Nuclear receptor subfamily 4 group A member 2 (Homo sapiens) (P43354 whole entry, looked up): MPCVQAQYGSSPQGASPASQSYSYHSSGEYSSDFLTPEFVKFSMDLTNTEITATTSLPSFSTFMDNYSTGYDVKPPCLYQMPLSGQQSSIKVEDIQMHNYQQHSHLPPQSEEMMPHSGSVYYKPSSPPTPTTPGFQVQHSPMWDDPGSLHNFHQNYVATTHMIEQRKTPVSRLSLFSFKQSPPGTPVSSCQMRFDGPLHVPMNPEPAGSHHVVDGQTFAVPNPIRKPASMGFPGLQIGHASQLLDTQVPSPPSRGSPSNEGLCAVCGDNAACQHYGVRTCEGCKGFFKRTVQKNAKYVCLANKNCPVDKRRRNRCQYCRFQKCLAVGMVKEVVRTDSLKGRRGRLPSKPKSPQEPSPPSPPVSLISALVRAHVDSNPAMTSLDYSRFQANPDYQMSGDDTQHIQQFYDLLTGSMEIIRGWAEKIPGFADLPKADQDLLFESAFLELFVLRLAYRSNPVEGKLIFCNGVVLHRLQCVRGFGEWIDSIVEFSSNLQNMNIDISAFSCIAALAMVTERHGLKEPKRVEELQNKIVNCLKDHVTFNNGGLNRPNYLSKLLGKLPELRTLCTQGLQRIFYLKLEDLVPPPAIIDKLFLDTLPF
# Sequence of Oxysterols receptor LXR-beta (Homo sapiens) (P55055 whole entry, looked up, the tested form may be a part): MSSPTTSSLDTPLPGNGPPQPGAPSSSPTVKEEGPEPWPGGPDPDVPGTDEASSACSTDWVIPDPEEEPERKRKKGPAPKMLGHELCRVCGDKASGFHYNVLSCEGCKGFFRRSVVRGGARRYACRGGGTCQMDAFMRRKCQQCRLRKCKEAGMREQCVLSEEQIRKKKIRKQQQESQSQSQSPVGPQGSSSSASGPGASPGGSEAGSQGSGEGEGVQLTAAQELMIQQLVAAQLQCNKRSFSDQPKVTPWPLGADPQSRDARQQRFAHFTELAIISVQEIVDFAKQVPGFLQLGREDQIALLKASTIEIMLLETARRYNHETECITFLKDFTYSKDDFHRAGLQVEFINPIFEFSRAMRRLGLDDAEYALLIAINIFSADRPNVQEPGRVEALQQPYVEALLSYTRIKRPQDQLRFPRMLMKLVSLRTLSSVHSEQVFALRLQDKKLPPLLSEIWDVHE
# Sequence of Myc proto-oncogene protein (Homo sapiens) (P01106 whole entry, looked up): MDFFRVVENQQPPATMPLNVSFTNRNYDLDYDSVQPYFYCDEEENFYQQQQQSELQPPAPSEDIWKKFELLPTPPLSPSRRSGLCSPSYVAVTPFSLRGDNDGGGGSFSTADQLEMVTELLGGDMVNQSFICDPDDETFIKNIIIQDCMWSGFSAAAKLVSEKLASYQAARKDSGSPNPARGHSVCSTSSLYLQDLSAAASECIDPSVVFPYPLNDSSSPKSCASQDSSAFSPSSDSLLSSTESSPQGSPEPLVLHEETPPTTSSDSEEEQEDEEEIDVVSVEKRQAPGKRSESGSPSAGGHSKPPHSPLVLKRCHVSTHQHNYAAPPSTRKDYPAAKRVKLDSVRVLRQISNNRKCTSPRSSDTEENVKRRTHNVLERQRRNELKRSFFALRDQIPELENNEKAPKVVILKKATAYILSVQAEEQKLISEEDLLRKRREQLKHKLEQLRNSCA
# Sequence of Nuclear respiratory factor 1 (Homo sapiens) (Q16656 whole entry, looked up): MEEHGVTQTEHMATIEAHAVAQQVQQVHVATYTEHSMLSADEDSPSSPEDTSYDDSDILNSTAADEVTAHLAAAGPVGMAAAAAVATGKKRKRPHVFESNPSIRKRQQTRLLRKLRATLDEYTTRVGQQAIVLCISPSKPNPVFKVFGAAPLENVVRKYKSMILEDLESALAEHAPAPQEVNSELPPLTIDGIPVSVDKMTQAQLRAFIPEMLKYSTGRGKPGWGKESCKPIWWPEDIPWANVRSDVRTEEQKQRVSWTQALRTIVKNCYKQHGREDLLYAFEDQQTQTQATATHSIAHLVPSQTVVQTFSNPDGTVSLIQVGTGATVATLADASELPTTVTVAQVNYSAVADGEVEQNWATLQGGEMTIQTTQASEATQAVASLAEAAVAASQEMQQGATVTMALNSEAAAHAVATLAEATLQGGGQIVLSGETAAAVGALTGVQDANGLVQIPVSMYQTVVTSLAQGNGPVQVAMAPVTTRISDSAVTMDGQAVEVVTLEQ
# Sequence of Cellular tumor antigen p53 (Homo sapiens) (P04637 whole entry, looked up): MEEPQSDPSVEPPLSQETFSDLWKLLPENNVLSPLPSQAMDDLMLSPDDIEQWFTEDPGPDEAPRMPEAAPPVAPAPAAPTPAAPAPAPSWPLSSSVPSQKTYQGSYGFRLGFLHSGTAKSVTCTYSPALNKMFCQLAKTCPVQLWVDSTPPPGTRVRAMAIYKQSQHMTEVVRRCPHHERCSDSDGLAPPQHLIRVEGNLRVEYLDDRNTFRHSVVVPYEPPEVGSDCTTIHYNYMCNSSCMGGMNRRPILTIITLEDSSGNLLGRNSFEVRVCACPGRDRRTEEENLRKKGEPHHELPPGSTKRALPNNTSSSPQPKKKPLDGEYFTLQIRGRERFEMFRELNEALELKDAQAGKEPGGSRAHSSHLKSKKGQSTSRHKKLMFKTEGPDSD
# Sequence of Hepatocyte nuclear factor 4-alpha (Homo sapiens) (P41235 whole entry, looked up, the tested form may be a part): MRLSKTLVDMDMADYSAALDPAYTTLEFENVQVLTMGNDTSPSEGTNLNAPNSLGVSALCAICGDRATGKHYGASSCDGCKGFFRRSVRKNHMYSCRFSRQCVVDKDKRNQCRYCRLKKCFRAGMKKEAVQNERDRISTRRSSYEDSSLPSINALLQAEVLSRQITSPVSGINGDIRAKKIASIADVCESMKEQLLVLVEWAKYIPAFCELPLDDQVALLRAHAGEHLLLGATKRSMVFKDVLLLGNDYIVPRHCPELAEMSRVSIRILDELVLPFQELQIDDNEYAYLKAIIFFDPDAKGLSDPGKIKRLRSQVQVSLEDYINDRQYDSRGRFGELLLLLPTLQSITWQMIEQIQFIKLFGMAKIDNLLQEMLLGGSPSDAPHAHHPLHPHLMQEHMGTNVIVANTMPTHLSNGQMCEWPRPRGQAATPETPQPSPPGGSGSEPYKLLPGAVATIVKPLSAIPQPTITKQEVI
compound,measurement,setting,value
CCOC(=O)C1OC1c1ccccc1 (centres undefined),outcome,[1],inactive
same,outcome,[2],inactive
same,outcome,[3],inactive
same,outcome,[4],inactive
same,outcome,[5],inactive
same,outcome,[6],inactive
same,outcome,[7],inactive
same,AC50,[8],47 µM (active)
same,outcome,[9],inactive
same,outcome,[10],inactive
same,AC50,[11],64.4 µM (active)
C=CCN(CC=C)CC=C,outcome,[1],inactive
same,outcome,[12],inactive
same,outcome,[2],inactive
same,outcome,[5],inactive
same,outcome,[6],inactive
same,outcome,[7],inactive
same,outcome,[13],inactive
same,outcome,[9],inactive
same,outcome,[10],inactive
CCCN(CCC)S(=O)(=O)c1ccc(C(=O)O)cc1,outcome,[1],inactive
same,outcome,[12],inactive
same,outcome,[3],inactive
same,outcome,[5],inactive
same,outcome,[6],inactive
same,outcome,[7],inactive
same,outcome,[13],inactive
same,outcome,[8],inactive
same,outcome,[9],inactive
same,outcome,[10],inactive
same,outcome,[11],inactive
CCCC(=O)c1ccccc1,outcome,[1],inactive
same,outcome,[14],inactive
same,outcome,[2],inactive
same,outcome,[3],inactive
same,outcome,[5],inactive
same,outcome,[6],inactive
same,outcome,[7],inactive
same,outcome,[13],inactive
same,outcome,[9],inactive
same,outcome,[10],inactive
same,outcome,[11],inactive
O=C1c2ccccc2C(=O)c2c(O)ccc(O)c21,outcome,[15],inactive
same,outcome,[16],inactive
same,outcome,[14],inactive
same,outcome,[12],inactive
same,outcome,[2],inactive
same,outcome,[3],inactive
same,outcome,[4],inactive
same,outcome,[5],inactive
same,outcome,[6],inactive
same,outcome,[7],inactive
same,outcome,[13],inactive
same,AC50,[8],2.27 µM (active)
same,AC50,[9],4.07 µM (active)
same,outcome,[10],inactive
same,outcome,[11],inactive
same,AC50,[17],1.21 µM (active)
same,AC50,[18],3.02 µM (active)
same,outcome,[19],inactive
same,AC50,[20],4.31 µM (active)
CC=Cc1ccc(OC)c(OC)c1,outcome,[15],inactive
same,outcome,[16],inactive
same,outcome,[12],inactive
same,outcome,[3],inactive
same,outcome,[4],inactive
same,outcome,[5],inactive
same,outcome,[6],inactive
same,outcome,[7],inactive
same,outcome,[13],inactive
same,outcome,[8],inactive
same,outcome,[9],inactive
same,outcome,[10],inactive
same,outcome,[11],inactive
Cc1cc(S(=O)(=O)O)ccc1N=Nc1c(O)ccc2ccccc12,outcome,[15],inactive
same,outcome,[16],inactive
same,outcome,[14],inactive
same,outcome,[12],inactive
same,outcome,[4],inactive
same,outcome,[5],inactive
same,outcome,[7],inactive
same,outcome,[8],inactive
same,outcome,[9],inactive
same,outcome,[10],inactive
same,outcome,[11],inactive
COc1ccc(OC)c(N=Nc2c(O)ccc3ccccc23)c1,outcome,[15],inactive
same,outcome,[14],inactive
same,outcome,[12],inactive
same,outcome,[2],inactive
same,outcome,[4],inactive
same,outcome,[5],inactive
same,outcome,[6],inactive
same,outcome,[7],inactive
same,outcome,[13],inactive
same,outcome,[8],inactive
same,AC50,[9],0.493 µM (active)
same,outcome,[10],inactive
same,outcome,[11],inactive
same,outcome,[17],inactive
same,AC50,[18],12.2 µM (active)
same,AC50,[19],20 µM (active)
same,AC50,[20],9.47 µM (active)
CC/C=C\CC/C=C/CO,outcome,[15],inactive
same,outcome,[16],inactive
same,outcome,[14],inactive
same,outcome,[2],inactive
same,outcome,[3],inactive
same,outcome,[4],inactive
same,outcome,[5],inactive
same,outcome,[6],inactive
same,outcome,[7],inactive
same,outcome,[13],inactive
same,AC50,[9],48.2 µM (active)
same,outcome,[10],inactive
